Tests used:
Test in all cases: PBM binding z-score (relative to random genomic background probes); higher = stronger binding; sequences stand for … in GC…GCGATTGACAGCGTAGAATGAAGG
[1] = tested on: PPARg:RXRa DBDmut IVT, anti-RXR (DBD mutation: RXRa K156A/R161A, NR concentration 270 nM, RXRa partner concentration 90 nM)
Outline: (§1)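 Each nuclear receptor dimer, without ligand, was incubated for 1 h on custom Agilent 4×180K protein-binding microarrays. Binding was detected with antibodies against each partner (one per run), and scanned fluorescence was regression-normalized. The binding z-scores are referenced to random human genomic background probes.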

[2] = tested on: PPARg:RXRa IVT, anti-PPARg (NR concentration 270 nM, RXRa partner concentration 90 nM)
Outline: as §1

[3] = tested on: PPARg DBDmut:RXRa IVT, anti-PPARg (DBD mutation: PPARg1 K132A/R137A, NR concentration 270 nM, RXRa partner concentration 90 nM)
Outline: as §1

[4] = tested on: PPARg DBDmut IVT, anti-PPARg (DBD mutation: PPARg1 K132A/R137A, NR concentration 270 nM)
Outline: as §1

[5] = tested on: PPARg homodimer (NR concentration 180 nM)
Outline: as §1

[6] = tested on: PXR:RXRa (NR concentration 270 nM, RXRa partner concentration 90 nM)
Outline: as §1

[7] = tested on: PXR homodimer (NR concentration 270 nM)
Outline: as §1

[8] = tested on: RARa:RXR (NR concentration 270 nM, RXRa partner concentration 90 nM)
Outline: as §1

[9] = tested on: RARa homodimer (NR concentration 270 nM)
Outline: as §1

[10] = tested on: RARb:RXRa (NR concentration 270 nM, RXRa partner concentration 90 nM)
Outline: as §1

Row | Sequence | PBM binding z-score [1] | PBM binding z-score [2] | PBM binding z-score [3] | PBM binding z-score [4] | PBM binding z-score [5] | PBM binding z-score [6] | PBM binding z-score [7] | PBM binding z-score [8] | PBM binding z-score [9] | PBM binding z-score [10]
1 | ATTTCTAGGTAAAAGTTCAGTGAATCCCGAGGAT | 4.32 | 5.47 | 1.89 | 3.02 | 2.19 | 2.38 | 2.31 | 2.04 | 1.29 | 2.81
2 | CCTACTGGGGCAAGGTTACCATAACGCACAGCCA | 4.78 | 5.52 | 2.27 | 0.765 | 2.66 | 0.3 | -0.0906 | 0.631 | 0.512 | 1.7
3 | TCTTGTAGAACAGCAGGTTAAGAAAGCTGGCCAA | 1.67 | 0.554 | -0.871 | -0.593 | -0.509 | 0.0552 | -0.772 | -0.0223 | -1.16 | 0.0879
4 | GGAACGAGGGCATTAGAGTTGATAGCATGGCGAT | 3.06 | 2.02 | -0.0353 | -0.143 | 0.508 | 3.02 | 0.854 | 0.328 | -0.0747 | 1.79
5 | TCTTGTCGATCAAGCAGGTTAAGAAAGCCTGAGT | 0.974 | 0.231 | -0.395 | 0.403 | -0.519 | 0.505 | -0.0537 | 0.33 | -0.429 | 0.222
6 | TTACCAAGGTGAGCTGAGGGCGTTGATCCAACTC | 1.02 | 1.45 | 0.0128 | -0.0146 | -0.525 | 3.08 | -0.168 | 1.11 | -0.757 | 1.1
7 | CCTACTGGGACACGAAAGGTCATTGATTCAGTGA | 5.93 | 5.78 | 0.301 | -0.131 | 2.99 | 4.91 | 2.47 | 4.98 | 1.59 | 4.06
8 | ATATGTATGTTATCGGGTCATTCAGTTTGCGCAT | 4.28 | 4.3 | 1.17 | 1.83 | 1.39 | 3.37 | 6.74 | 2.59 | 1.05 | 1.98
9 | CAAACTAGGTCACCGGAAGGTCGAAGTCCGCATG | 8.58 | 9.05 | 2.73 | 2.92 | 3.05 | 3.91 | 0.000336 | 4.49 | 1.1 | 4.8
10 | ATCTCTAGGTAATCAAGTTCAGTGAATGCCGAAC | 2.71 | 2.29 | 0.964 | 0.455 | 0.892 | 1.95 | 2 | 0.799 | 0.778 | 1
11 | CGTCGAAGGTCAAAGGTCAGTGAAGAGATGACGG | 3.46 | 5.8 | 1.49 | 1.99 | 5.11 | 7.05 | 1.1 | 8.65 | 2.42 | 5.92
12 | CAAACTAGGTCACAGCGGTCAAAGTCCGTGCGTA | 8.22 | 8.97 | 2.1 | 1.7 | 2.78 | 3.32 | 1.36 | 3.58 | 1.2 | 4.58
13 | TTACCAATGTGAGCTGAGGTCGTTGATCCAACTC | -0.252 | -0.0612 | 0.679 | -0.281 | -0.49 | 2.46 | 0.562 | 1.53 | -0.185 | 0.439
14 | TAGCCTAGGTCTTTGGGCCAGTATAGTACGCATC | -0.223 | 0.546 | -1.01 | -0.496 | -0.656 | -0.782 | -0.961 | -0.806 | -0.737 | -0.161
15 | GATACAGGGTCAGCAAGAGGCCAGAGTATGGAAA | 0.915 | 2.6 | -0.173 | -0.37 | 1.98 | 3.23 | 0.0143 | 4.07 | 0.301 | 4.18
16 | ATATCTAGGTTAGCTGGGGTCATTCAGACTAGGC | 6.63 | 6.38 | 2.02 | 2.45 | 2.3 | 6.2 | 4.27 | 5.11 | 1.57 | 3.18
17 | CAAACTAGGTCACGAAGGGTCAAAGTCGAATGAC | 8.44 | 9.09 | 5.43 | 4.14 | 6.07 | 6.48 | 1 | 7.14 | 2.56 | 5.29
18 | TCGTATAGGTAAAGGTGAAAGTCGAACGATATGA | 2.04 | 2.57 | 0.89 | 0.655 | 1.4 | 0.71 | 0.0439 | 1.58 | 0.749 | 2.07
19 | TCTGCTAGGTCAACGATGGTCAGCCAATCTGCTA | 4.18 | 4.29 | 0.0146 | -0.247 | 1.87 | 1.6 | -0.979 | 2.02 | -0.83 | 4.26
20 | ACTATTAGTTGACTTAGGGCAGCCGATACGACGC | 0.0635 | 0.0175 | 1.35 | 0.429 | -0.15 | -0.251 | -0.115 | -0.045 | 0.705 | 0.758
21 | TCTTGTAGATCAACAGGAGGTTGAGAAAGATCGA | 1.36 | 0.267 | 0.852 | -0.116 | -0.716 | 0.0835 | -0.557 | 0.0993 | -0.378 | -0.147
22 | CCGACTGGGGCAGAAAGGTTACGATACCATCCGG | 1.98 | 2.35 | -0.302 | -0.0493 | 1.17 | 1.39 | -0.337 | 1.72 | -0.00415 | 1.92
23 | CCTTACGGGTCAAGGTTATAACACGGGTGGTACG | 2.12 | 3.6 | 0.305 | -0.192 | 2.04 | 3.52 | 0.548 | 4.5 | 0.85 | 4.24
24 | CCGGCTGGGGCATAAGGTTACCATAAGCCAGCCC | -0.781 | 0.196 | -2.71 | -2.08 | 1.02 | 0.131 | -0.484 | 1.23 | -0.82 | 1.62

— the supplement of paper PMC6555819
